# The source made the active and inactive calls.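 The calls were made as follows: active = luciferase signal above three times the same-plate solvent-only control wells; inactive = the rest.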
# Molecular target: Mitogen-activated protein kinase 7 (Homo sapiens) (UniProt Q13164)
# Assay: Gal4-ERK5 driven luciferase induction – cell-based, HTS, primary screen (AID 1508626);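 also: luciferase driven by Gal4-ERK5 fusion binding five Gal4 sites before minimal TATA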
# Conditions: HeLa Gal4-ERK5 transactivation, 18 h, at 5 µM, hits give high values
# Sequence of Mitogen-activated protein kinase 7 (Homo sapiens) (Q13164 whole entry, looked up, the tested form may be a part): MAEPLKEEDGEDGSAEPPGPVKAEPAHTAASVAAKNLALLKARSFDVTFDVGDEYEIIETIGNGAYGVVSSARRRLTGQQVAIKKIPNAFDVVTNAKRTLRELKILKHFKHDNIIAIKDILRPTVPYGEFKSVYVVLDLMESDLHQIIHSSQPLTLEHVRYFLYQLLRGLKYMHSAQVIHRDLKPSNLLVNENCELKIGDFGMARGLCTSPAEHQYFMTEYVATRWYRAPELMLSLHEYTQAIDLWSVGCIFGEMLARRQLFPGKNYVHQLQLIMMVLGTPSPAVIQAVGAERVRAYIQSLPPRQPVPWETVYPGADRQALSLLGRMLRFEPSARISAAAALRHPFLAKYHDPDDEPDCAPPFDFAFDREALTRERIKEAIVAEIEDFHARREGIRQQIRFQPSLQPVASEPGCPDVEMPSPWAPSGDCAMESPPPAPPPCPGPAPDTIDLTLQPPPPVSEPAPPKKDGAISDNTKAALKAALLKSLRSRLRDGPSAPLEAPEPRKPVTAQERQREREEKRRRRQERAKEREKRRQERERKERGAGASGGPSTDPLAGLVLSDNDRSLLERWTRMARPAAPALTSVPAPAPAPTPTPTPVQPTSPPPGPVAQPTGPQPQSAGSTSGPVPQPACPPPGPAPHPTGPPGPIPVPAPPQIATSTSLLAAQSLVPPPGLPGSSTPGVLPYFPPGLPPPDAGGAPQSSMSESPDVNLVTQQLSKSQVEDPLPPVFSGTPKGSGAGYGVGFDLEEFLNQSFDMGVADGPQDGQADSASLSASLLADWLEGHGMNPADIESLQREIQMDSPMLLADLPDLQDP
row,Compound,luciferase signal
1,CC(C)c1c(O)ccc2c1CC[C@H]1C(C)(C)CCC[C@]21C,20 AU (inactive)
2,Cn1c(=O)[nH]c2nc[nH]c2c1=O,56 AU (inactive)
3,CC(=O)OC(C)(C)[C@@H]1Cc2cc3ccc(=O)oc3cc2O1,40 AU (inactive)
4,CC(=O)O[C@H]1CC[C@@]2(C)C(=CC(=O)[C@H]3[C@@H]4CC[C@H]([C@H](C)CCCC(C)C)[C@@]4(C)CC[C@@H]32)C1,76 AU (inactive)
5,CC[C@H](CC[C@@H](C)[C@H]1CC[C@H]2[C@@H]3CC=C4C[C@@H](OC(C)=O)CC[C@]4(C)[C@H]3CC[C@]12C)C(C)C,36 AU (inactive)
6,C[C@H]1[C@H](C)CC[C@]2(CO)CC[C@]3(C)C(=CC[C@@H]4[C@@]5(C)CC[C@H](O)C(C)(C)[C@@H]5CC[C@]43C)[C@H]12,52 AU (inactive)
7,COC1=C(O)c2cc3oc(C(C)=O)c(O)c3c(O)c2C(=O)C1=O,52 AU (inactive)
8,CCCCCC/C=C\CCCCCCCc1cccc(O)c1C(=O)O,76 AU (inactive)
9,COc1cc(O)c2c(=O)c(O)c(-c3ccc(O)c(O)c3)oc2c1,144 AU (inactive)
10,CC(=O)CC(=O)CCC(=O)O,80 AU (inactive)
11,CC(=O)/C=C\[C@@H]1[C@@]2(C)CCCC(C)(C)C2CC[C@@]1(C)O (some centres undefined),348 AU (active)
12,O=C(Cc1ccccc1)NO,68 AU (inactive)
13,CC1(C)CC[C@]2(C(=O)O)CC[C@]3(C)C(=CC[C@@H]4[C@@]5(C)CC[C@H](O)[C@@](C)(CO)[C@@H]5CC[C@]43C)[C@@H]2C1,76 AU (inactive)
14,CC(=O)O[C@@H]1c2c(ccc3ccc(=O)oc23)OC(C)(C)[C@@H]1OC(=O)CC(C)C,188 AU (inactive)
15,COc1cc(C/C=C/c2ccccc2)c(OC)cc1O,56 AU (inactive)
16,CC1(C)C(=O)C=C[C@@]2(C)C1C=C[C@]1(C)C2CC[C@@]2(C)[C@H](c3ccoc3)OC(=O)C3OC321 (some centres undefined),40 AU (inactive)
17,C[N+]1(C)C[C@H](O)C[C@H]1C(=O)[O-],60 AU (inactive)
18,COc1cc(/C=C/CO)ccc1O,96 AU (inactive)
19,CC1/C(=N/O)C[C@@H]2C[C@H]1C2(C)C (some centres undefined),52 AU (inactive)
20,CC(=O)NC(Cc1c[nH]c2ccccc12)C(=O)O (centres undefined),64 AU (inactive)

row,Compound,luciferase signal
1,CC(=O)O[C@@H]1C[C@H]2C(C)(C)[C@@H](O)CC[C@]2(C)[C@H]2CC[C@@]3(C)[C@H](c4ccoc4)OC(=O)[C@H]4O[C@]43[C@@]21C,108 AU (inactive)
2,O=C(Cc1cccs1)N[C@@H]1C(=O)N2C(C(=O)[O-])=C(C[n+]3ccccc3)CS[C@H]12,112 AU (inactive)
3,Cc1cc(=O)c2c(O)cc(O)c(C)c2o1,132 AU (inactive)
4,COC(=O)C[C@H]1C(C)(C)C2(O)OC34CC2C(=O)[C@]1(C)C3CC[C@]1(C)C4=CC(=O)O[C@H]1c1ccoc1 (some centres undefined),20 AU (inactive)
5,C=C1C2CCC3(C)C(c4ccoc4)OC(=O)CC13OC1CC(=O)C(C)(C)C(CC(=O)OC)C12C (centres undefined),16 AU (inactive)
6,O=c1cc(-c2ccc(O)cc2)oc2cc(O[C@@H]3O[C@H](CO)[C@@H](O)[C@H](O)[C@H]3O)cc(O)c12,120 AU (inactive)
7,Cc1cc(O)c2c(c1O)C(=O)c1c(O)cc(C)c(O)c1C2=O,48 AU (inactive)
8,COc1ccc2c(c1)OC/C(=C/c1ccc(OC)c(OC)c1)C2=O,36 AU (inactive)
9,COc1c(-c2ccccc2)oc2c(ccc3occc32)c1=O,36 AU (inactive)
10,COc1cc(O)c2c(=O)cc(-c3ccc(OC)c(-c4c(O)cc(O)c5c(=O)cc(-c6ccc(O)cc6)oc45)c3)oc2c1,24 AU (inactive)
11,COc1ccc(-c2cc(=O)c3ccccc3o2)cc1OC,76 AU (inactive)
12,N[C@@H](CCC(=O)N[C@@H](CSC(CC(=O)O)C(=O)O)C(=O)NCC(=O)O)C(=O)O (some centres undefined),68 AU (inactive)
13,COc1ccc2c(c1)CC[C@@H]1[C@@H]2CC[C@]2(C)[C@@H](O)CC[C@@H]12,36 AU (inactive)
14,CCC(=O)OC1[C@@H]2CC3=C4CC(=O)O[C@@H](c5ccoc5)[C@]4(C)CCC3[C@@](C)(C2=O)[C@@H](CC(=O)OC)C1(C)C (some centres undefined),20 AU (inactive)
15,NC(=O)NCCC[C@H](N)C(=O)O,72 AU (inactive)
16,C[C@@H]1CC[C@H]2[C@](C)(CO)[C@@H](O)CC[C@]2(C)[C@@]12CC[C@@](CO)(CCO)O2,48 AU (inactive)
17,COc1c(O)cc2c(-c3ccccc3)cc(=O)oc2c1OC,48 AU (inactive)
18,CC1(C)C[C@@H]2C(=O)CC[C@H]3O[C@]3(C)CC[C@H]21,44 AU (inactive)
19,O=C(O)CN(CC(=O)O)Cc1cc2c(cc1O)Oc1cc(O)c(CN(CC(=O)O)CC(=O)O)cc1C21OC(=O)c2ccccc21,140 AU (inactive)
